Records with an inconclusive call do not appear. Activity calls are given as the source filed them. Unless noted, calls come from the whole dose curve; as a rule, active = well fitted curve in the direction sought with a large enough effect; inconclusive = small, poorly fitted or top-dose-only effect, or another doubt; inactive = no such curve, though single readings can be large; an effect the other way counts as inactive or inconclusive.
Columns and labels:
[1] = Cell Viability - BJ (AID 421; calls by dose curve;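 note: potency is the fitted concentration of half-maximal effect; cells exposed to compound for 40 hours at 37 °C before readout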); details: BJ fibroblast viability, qHTS
How it was run: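 Luminescent ATP signal (CellTiter-Glo, 20 min at room temperature) served as the read-out of viable BJ cells after 40 hours of compound treatment. Responses were scaled between DMSO and 100 uM tamoxifen, and AC50 values were obtained by Hill modeling.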

[2] = Cell Viability - Jurkat (AID 426;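 active = dose-dependent loss of cell ATP signal giving a full or clear fitted curve, ranked by lower potency value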;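 note: potency is the fitted concentration of half-maximal effect; cells exposed to compound for 40 hours at 37 °C before ATP read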); details: qHTS
How it was run: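 Cells of the human T-cell leukemia line Jurkat (E6-1) are seeded at 5000 per well, treated with compound across a concentration range for 40 hours at 37 °C, then lysed with CellTiter-Glo; luminescence reports ATP.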

[3] = Cell Viability - HepG2 (AID 433; calls by dose curve;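 note: potency is the fitted concentration of half-maximal effect; potency for ATP loss meaning cytotoxicity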); details: qHTS
How it was run: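 HepG2 hepatocellular carcinoma cells (1500/well) were treated with compounds for 40 h at 37 °C in complete medium; intracellular ATP was read by CellTiter-Glo luminescence. Data were normalized to DMSO and 100 uM tamoxifen, and AC50 came from Hill fits.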

[4] = Cell Viability - MRC5 (AID 434; calls by dose curve;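 note: potency is the fitted concentration of half-maximal effect; potency reflects cytotoxicity seen as loss of intracellular ATP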); details: MRC5 lung fibroblast viability, qHTS
How it was run: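 ATP luminescence read-out (CellTiter-Glo, 20 min RT) after 40 hr, 37 °C compound exposure of 1500 MRC5 cells/well. Data normalized to DMSO (basal) and 100 uM tamoxifen (100% inhibition); AC50 from standard Hill equation.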

[5] = Cell Viability - SK-N-SH (AID 435; calls by dose curve;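 note: potency is the fitted concentration of half-maximal effect; compound exposure lasted 40 h at 37 °C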); details: SK-N-SH neuroblastoma cell viability qHTS
How it was run: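 SK-N-SH human neuroblastoma cells (1500/well) were exposed to compounds in complete medium for 40 h at 37 °C, and intracellular ATP was then measured by CellTiter-Glo luminescence. AC50 was taken from Hill fits, normalized to DMSO and 100 uM tamoxifen.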

[6] = Cell Viability - N2a (AID 540); details: N2a mouse neuroblastoma cell viability; at 92.2 µM (top of the series);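 note: plate controls were DMSO alone for no effect and tamoxifen control for full effect; nearly all actives have a fitted effect of over 45% in size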
How it was run: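 Cytotoxicity was scored as loss of cellular ATP in N2a cells, a mouse neuroblastoma line. Compounds are applied in a qHTS concentration series for 40 hr at 37 °C.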

[7] = Cell Viability - NIH 3T3 (AID 541); details: NIH 3T3 cell viability, qHTS; at 92.2 µM (top of the series);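 note: plate controls were DMSO alone for no effect and tamoxifen positive control for full effect; nearly all actives have a fitted effect of over 25% in size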
How it was run: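 Cells seeded at 1000/well, rested 5 hr at 37 °C, then dosed and incubated 40 hr at 37 °C. CellTiter-Glo added, 20 min room temperature, luminescence read. AC50 by Hill fit.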

[8] = Cell Viability - HUV-EC-C (AID 542); details: HUV-EC-C endothelial cell viability, qHTS; note: potency is the fitted concentration of half-maximal effect; nearly all actives have a fitted effect of over 35% in size
How it was run: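 Cells were seeded at 1000 per well and incubated 5 hr at 37 °C before compound addition. After 40 hr at 37 °C, CellTiter-Glo reagent was added for 20 min and luminescence read. AC50 values came from Hill-equation modelling.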

[9] = Cell Viability - H-4-II-E (AID 543); details: H-4-II-E rat hepatoma viability; note: potency is the fitted concentration of half-maximal effect; nearly all actives have a fitted effect of over 35% in size
How it was run: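 Cells seeded at 1500 per well and rested 5 hr; compounds added; 40 hr incubation at 37 °C; CellTiter-Glo added, 20 min at room temperature; luminescence read. Hill-equation fits gave AC50.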

[10] = Cell Viability - SH-SY5Y (AID 544); details: SH-SY5Y neuroblastoma cell viability; note: potency is the fitted concentration of half-maximal effect; nearly all actives have a fitted effect of over 55% in size
How it was run: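 Cells were plated at 1500 per well and allowed 5 hr at 37 °C. Compounds were added across a concentration range and incubated 40 hr at 37 °C. CellTiter-Glo was added for 20 min at room temperature before luminescence reading.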

[11] = Cell Viability - Renal Proximal Tubule (AID 545); details: renal proximal tubule cells viability, primary cells of rat origin; at 91.7 µM (top of the series);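 note: 0% = DMSO only and -100% = 100 µM tamoxifen; nearly all actives have a fitted effect of over 40% in size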
How it was run: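 Primary rat renal proximal tubule cells (1000/well) were treated with compounds for 40 hr at 37 °C in complete medium. Intracellular ATP was measured by CellTiter-Glo luminescence, and AC50 values came from Hill-equation fits of concentration-response data.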

[12] = Cell Viability - Mesenchymal (AID 546); details: mesenchymal cells viability, qHTS;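 note: potency is the fitted concentration of half-maximal effect; cells exposed to compound for 40 hours before reading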
How it was run: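 Human renal mesenchymal cells (glomerulus-derived), 1000 cells/well, 5 hr 37 °C pre-incubation; compound 40 hr, 37 °C; CellTiter-Glo, 20 min RT; luminescence; AC50 via Hill equation.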

[13] = Cellular Toxicity (caspase-3) HepG2 (AID 654);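 note: cells exposed to compound for 16 hours before reading; 0% = DMSO alone and 100% = caspase signal from 100 µM tamoxifen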
How it was run: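 Caspase 3/7 activation in HepG2 is measured as rising luminescence after a 16 hr treatment at 37 °C. Values are scaled between DMSO basal and 100 uM tamoxifen, and AC50 is fitted with the Hill equation.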

[14] = Cellular Toxicity (caspase-3) Jurkat (AID 655);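 note: cells exposed to compound for 16 h at 37 °C before reading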
How it was run: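 Jurkat cells (5000/well) in complete medium were treated with compounds for 16 hr at 37 °C, then Caspase-Glo 3/7 luminescence was read after 20 min at room temperature. Data normalized to DMSO (basal) and 100 uM tamoxifen (100%); AC50 from Hill fit.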

[15] = Cellular Toxicity (caspase-3) HUV-EC-C (AID 656);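 note: 0% = DMSO basal and 100% = 100 µM tamoxifen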
How it was run: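 HUV-EC-C endothelial cells, 1000/well, were pre-incubated 5 hr at 37°C, then exposed to compounds for 16 hr at 37°C. Caspase-Glo 3/7 luminescence was read after 20 min at room temperature. AC50 came from Hill fits, normalized to DMSO and 100 uM tamoxifen.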

[16] = Cellular Toxicity (caspase-3) SHSY5Y (AID 657)
How it was run: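 SH-SY5Y human neuroblastoma cells (1500/well) were treated with compounds for 16 h at 37 °C, then Caspase-Glo 3/7 luminescence was read after 1 h at room temperature. Data normalized to DMSO and 10 uM staurosporine; AC50 from Hill fits.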

[17] = Cellular Toxicity (caspase-3) BJ (AID 658);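 note: 0% = DMSO basal and 100% = 10 µM staurosporine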
How it was run: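 qHTS, BJ fibroblasts, 1000 cells/well; 5 hr preincubation, 16 hr compound, 37 °C; Caspase-Glo 3/7 reagent, 1 hr RT; luminescence. DMSO = 0%, 10 uM staurosporine = 100%. Hill-equation AC50.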

[18] = Cellular Toxicity (caspase-3) MRC-5 (AID 659);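 note: 0% = DMSO basal and 100% = 10 µM staurosporine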
How it was run: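 MRC-5 fibroblasts, 1500/well; 16 h cpd, 37 °C; Caspase-Glo 3/7, 1 h RT; lumi read. Norm: DMSO = 0%, 10 uM staurosporine = 100%. Hill-fit AC50 from qHTS conc-response.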

[19] = Cellular Toxicity (caspase-3) Mesangial (AID 660);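 note: combined caspase 3 and 7 activity read by Caspase-Glo luminescence; cells exposed to compound for 16 h before the caspase read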
How it was run: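 Seed cells derived from normal human renal glomeruli, incubate 5 h, add compounds across concentrations and incubate 16 h at 37 °C. Caspase 3/7 activation is then quantified by luciferase light, with AC50 derived by Hill modeling.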

O=C1c2c(O)ccc([N+](=O)[O-])c2C(=O)c2c([N+](=O)[O-])ccc(O)c21
active: Potency [1] 28.5 µM | Potency [2] 25.8 µM | Potency [3] 27.4 µM | Potency [4] 30.1 µM | Potency [5] 28.8 µM | activity change, negative = cytotoxicity [6] -111% | activity change, negative = cytotoxicity [7] -139% | Potency [8] 31.6 µM | Potency [9] 31.6 µM | Potency [10] 25.1 µM | activity change, negative = cytotoxicity [11] -107% | Potency [12] 31.6 µM
inactive: outcome [13] | outcome [14] | outcome [15] | outcome [16] | outcome [17] | outcome [18] | outcome [19]

Source: PubChem BioAssay (NCATS)
